Experimental data reported in PubChem BioAssay (NCATS).
Inconclusive results are not listed. A call without a number means that no potency is given here. Active and inactive are the calls of the source. The call rests on the fitted dose curve; in most records, active means well fitted inhibition curve with a large enough effect; inconclusive means small, poorly fitted or top-dose-only effect; inactive means flat fitted curve, though single readings scatter.

How the values were obtained:
Assay in all cases: qHTS profiling for inhibitors of Plasmodium falciparum proliferation (AID 504749); further: nearly all actives have a fitted effect of over 60% in size
Details in all cases: P. falciparum in erythrocytes, SYBR Green DNA, 72 h; series mostly up to 28.7 µM
CP297 = tested on: CP297
Outline: (§1)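 In a 72 h erythrocytic culture (37 C, humidified, 5% CO2) at 2.5% hematocrit and 0.3% starting parasitemia, compounds were tested; SYBR Green I in detergent lysis buffer stained parasite DNA overnight.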

CP315 = tested on: CP315
Outline: as §1

CP325 = tested on: CP325
Outline: as §1

DFO2036 = tested on: DFO2036
Outline: as §1

DIV14 = tested on: DIV14
Outline: as §1

DIV17 = tested on: DIV17
Outline: as §1

DIV30 = tested on: DIV30
Outline: as §1

Dd2 = tested on: Dd2
Outline: as §1

ECU = tested on: ECU
Outline: as §1

GB4 = tested on: GB4
Outline: as §1

HB3 = tested on: HB3
Outline: as §1

ICS = tested on: ICS
Outline: as §1

N140 = tested on: N140
Outline: as §1

P93_24 = tested on: P93_24
Outline: as §1

P94_40 = tested on: P94_40
Outline: as §1

CP305 = tested on: CP305
Outline: as §1

CP335 = tested on: CP335
Outline: as §1

FAB9 = tested on: FAB9
Outline: as §1

JCK = tested on: JCK
Outline: as §1

CP329 = tested on: CP329
Outline: as §1
Potency means the concentration at half of the fitted maximal effect.

Compound: C=CCOC(Cn1ccnc1)c1ccc(Cl)cc1Cl (stereo not given)
- Potency (CP297): 6.75 µM (active)
- Potency (CP315): 16.9 µM (active)
- Potency (CP325): 15.1 µM (active)
- Potency (DFO2036): 12.6 µM (active)
- Potency (DIV14): 5.36 µM (active)
- Potency (DIV17): 8.49 µM (active)
- Potency (DIV30): 7.57 µM (active)
- Potency (Dd2): 7.08 µM (active)
- Potency (ECU): 3.98 µM (active)
- Potency (GB4): 4.78 µM (active)
- Potency (HB3): 11.2 µM (active)
- Potency (ICS): 2.51 µM (active)
- Potency (N140): 5.62 µM (active)
- Potency (P93_24): 3.98 µM (active)
- Potency (P94_40): 10 µM (active)

Compound: O=C(CCCN1CCC(n2c(=O)[nH]c3ccccc32)CC1)c1ccc(F)cc1
- Potency (CP305): 5.1 µM (active)
- Potency (CP325): 5.1 µM (active)
- Potency (CP335): 1.44 µM (active)
- Potency (DFO2036): 1.58 µM (active)
- Potency (DIV14): 0.642 µM (active)
- Potency (DIV17): 0.642 µM (active)
- Potency (DIV30): 2.56 µM (active)
- Potency (Dd2): 1 µM (active)
- Potency (ECU): 1.78 µM (active)
- Potency (FAB9): 3.98 µM (active)
- Potency (GB4): 0.809 µM (active)
- Potency (HB3): 1 µM (active)
- Potency (ICS): 0.316 µM (active)
- Potency (JCK): 3.55 µM (active)
- Potency (N140): 0.891 µM (active)
- Potency (P93_24): 0.891 µM (active)
- Potency (P94_40): 0.891 µM (active)

Compound: CN1CCc2cc(Cl)c(O)cc2[C@H]2c3ccccc3CC[C@@H]21
- Potency (CP315): inactive
- Potency (CP325): inactive
- Potency (CP335): 8.49 µM (active)
- Potency (Dd2): 10 µM (active)
- Potency (FAB9): inactive
- Potency (JCK): inactive

Compound: c1cc2c(c(N3CCNCC3)c1)OCCO2
- Potency (CP305): inactive
- Potency (CP315): inactive
- Potency (CP325): inactive
- Potency (CP329): inactive
- Potency (CP335): inactive
- Potency (DFO2036): inactive
- Potency (DIV14): inactive
- Potency (DIV30): inactive
- Potency (Dd2): inactive
- Potency (ECU): inactive
- Potency (FAB9): inactive
- Potency (GB4): inactive
- Potency (HB3): inactive
- Potency (ICS): inactive
- Potency (JCK): inactive
- Potency (N140): inactive
- Potency (P93_24): inactive
- Potency (P94_40): inactive

Compound: C[N+]1(CCC(C(N)=O)(c2ccccc2)c2ccccc2)CCCCC1
- Potency (CP297): inactive
- Potency (CP305): inactive
- Potency (CP315): inactive
- Potency (CP329): inactive
- Potency (CP335): inactive
- Potency (DFO2036): inactive
- Potency (DIV14): inactive
- Potency (DIV17): inactive
- Potency (DIV30): inactive
- Potency (Dd2): inactive
- Potency (ECU): inactive
- Potency (FAB9): inactive
- Potency (GB4): inactive
- Potency (HB3): inactive
- Potency (ICS): inactive
- Potency (JCK): inactive
- Potency (N140): inactive
- Potency (P93_24): inactive
- Potency (P94_40): inactive

Compound: CC[C@]1(O)CC[C@H]2[C@@H]3CCC4=CCCC[C@@H]4[C@H]3CC[C@@]21C
- Potency (CP297): inactive
- Potency (CP315): inactive
- Potency (CP325): inactive
- Potency (CP329): inactive
- Potency (CP335): inactive
- Potency (Dd2): inactive
- Potency (ECU): inactive
- Potency (FAB9): inactive
- Potency (GB4): inactive
- Potency (HB3): inactive
- Potency (JCK): inactive
- Potency (P94_40): 11.2 µM (active)

Compound: O=C(NC(=O)c1c(F)cccc1F)Nc1cc(Cl)c(OC(F)(F)C(F)C(F)(F)F)cc1Cl (stereo not given)
- Potency (CP297): inactive
- Potency (CP305): inactive
- Potency (CP315): inactive
- Potency (CP325): inactive
- Potency (CP329): inactive
- Potency (DIV14): inactive
- Potency (DIV17): inactive
- Potency (DIV30): inactive
- Potency (FAB9): inactive
- Potency (GB4): inactive
- Potency (JCK): inactive
- Potency (P93_24): 8.91 µM (active)
- Potency (P94_40): 12.6 µM (active)
